Assay results reported in ChEMBL document CHEMBL3988442, “University of Dundee, Small-Polar-MMV Screening Library” (2021).
For some assays here: Entries with a potency or affinity are not part of this list.

Experiments:
Design in all cases: scale not given: direction of the effect not stated beside the values
[1] = molecular target: Protein translocase subunit SecA (Escherichia coli (strain K12)) (UniProt P10408); assay: Assay to Identify E. coli SecA ATPase Inhibitors; format: functional; details: 30 µM
Chain of Protein translocase subunit SecA (Escherichia coli (strain K12)) (P10408 whole entry): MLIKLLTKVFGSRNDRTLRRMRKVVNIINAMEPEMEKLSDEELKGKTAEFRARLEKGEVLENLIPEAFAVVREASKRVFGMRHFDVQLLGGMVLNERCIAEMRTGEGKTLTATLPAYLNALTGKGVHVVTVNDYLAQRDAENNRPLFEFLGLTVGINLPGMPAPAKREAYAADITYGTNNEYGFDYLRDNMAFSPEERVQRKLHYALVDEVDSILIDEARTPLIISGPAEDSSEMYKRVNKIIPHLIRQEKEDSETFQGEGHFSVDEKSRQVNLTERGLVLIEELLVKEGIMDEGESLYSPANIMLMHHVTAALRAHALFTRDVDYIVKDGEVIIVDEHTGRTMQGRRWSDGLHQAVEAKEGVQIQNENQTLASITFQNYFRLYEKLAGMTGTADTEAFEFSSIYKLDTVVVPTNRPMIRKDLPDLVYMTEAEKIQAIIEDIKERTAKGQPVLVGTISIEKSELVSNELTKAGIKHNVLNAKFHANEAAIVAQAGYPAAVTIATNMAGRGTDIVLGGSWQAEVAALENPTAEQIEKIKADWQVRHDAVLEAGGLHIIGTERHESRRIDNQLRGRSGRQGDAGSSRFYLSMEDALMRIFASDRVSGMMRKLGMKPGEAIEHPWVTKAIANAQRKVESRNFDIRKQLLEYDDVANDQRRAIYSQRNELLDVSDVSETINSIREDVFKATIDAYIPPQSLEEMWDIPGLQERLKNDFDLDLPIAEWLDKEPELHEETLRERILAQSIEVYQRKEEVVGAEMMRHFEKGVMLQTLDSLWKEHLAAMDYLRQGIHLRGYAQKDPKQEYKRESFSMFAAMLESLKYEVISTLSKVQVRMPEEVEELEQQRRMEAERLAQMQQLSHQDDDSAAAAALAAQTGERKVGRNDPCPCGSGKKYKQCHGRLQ

[2] = molecular target: T1, Ubiquitin-activating enzyme e1, putative (Leishmania donovani (strain BPK282A1)) (UniProt E9BSI1); assay: Leishmania donovani Ubiquitin Activating Enzyme (LdE1); format: functional; details: 30 µM
T1 sequence (whole entry): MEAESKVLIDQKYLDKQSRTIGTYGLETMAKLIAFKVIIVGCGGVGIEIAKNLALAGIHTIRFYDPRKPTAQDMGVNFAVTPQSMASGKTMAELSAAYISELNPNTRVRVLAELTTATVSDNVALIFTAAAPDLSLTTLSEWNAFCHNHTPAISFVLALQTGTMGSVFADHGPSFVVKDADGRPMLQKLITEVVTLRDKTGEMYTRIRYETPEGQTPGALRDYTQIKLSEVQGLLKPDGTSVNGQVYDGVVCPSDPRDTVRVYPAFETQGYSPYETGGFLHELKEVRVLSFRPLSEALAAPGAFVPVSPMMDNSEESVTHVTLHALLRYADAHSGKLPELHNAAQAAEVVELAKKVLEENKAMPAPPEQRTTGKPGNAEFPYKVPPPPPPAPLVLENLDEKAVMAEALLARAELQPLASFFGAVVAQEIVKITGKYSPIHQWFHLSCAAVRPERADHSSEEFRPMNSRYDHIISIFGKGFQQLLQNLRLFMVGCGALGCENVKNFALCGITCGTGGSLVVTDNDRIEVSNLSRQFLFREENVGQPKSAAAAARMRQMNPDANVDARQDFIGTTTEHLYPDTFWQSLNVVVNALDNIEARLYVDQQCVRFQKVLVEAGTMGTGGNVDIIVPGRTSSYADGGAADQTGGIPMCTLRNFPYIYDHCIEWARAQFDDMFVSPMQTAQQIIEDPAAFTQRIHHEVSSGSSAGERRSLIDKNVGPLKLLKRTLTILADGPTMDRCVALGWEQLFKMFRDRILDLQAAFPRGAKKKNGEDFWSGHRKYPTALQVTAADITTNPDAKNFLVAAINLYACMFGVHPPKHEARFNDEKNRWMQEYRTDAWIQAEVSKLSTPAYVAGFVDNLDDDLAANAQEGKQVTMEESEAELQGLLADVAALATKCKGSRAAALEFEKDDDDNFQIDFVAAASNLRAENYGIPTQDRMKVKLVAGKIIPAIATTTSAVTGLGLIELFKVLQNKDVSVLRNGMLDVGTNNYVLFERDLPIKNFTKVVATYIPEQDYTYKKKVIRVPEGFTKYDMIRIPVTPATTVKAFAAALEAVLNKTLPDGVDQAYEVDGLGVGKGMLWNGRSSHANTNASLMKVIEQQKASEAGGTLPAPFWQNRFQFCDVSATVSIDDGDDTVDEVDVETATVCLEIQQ

[3] = molecular target: AMP-activated protein kinase, AMPK (Homo sapiens) (UniProt P54646+O43741+P54619+Q9UGJ0+Q9Y478+Q13131+Q9UGI9); assay: AMP-dependent Kinase enzyme assay. An in vitro enzyme assay that detects ADP turnover that is directly proportional to AMPK activity. This uses naive AMPK that is activated during the assay with MK-8722; format: functional; details: 30 µM
[4] = molecular target: Sialic acid-binding Ig-like lectin 9 (Homo sapiens) (UniProt Q9Y336); assay: Hs-Siglec9 ALPHAscreen SOP 20170721; details: 10 µM
Chain of Sialic acid-binding Ig-like lectin 9 (Homo sapiens) (Q9Y336 whole entry): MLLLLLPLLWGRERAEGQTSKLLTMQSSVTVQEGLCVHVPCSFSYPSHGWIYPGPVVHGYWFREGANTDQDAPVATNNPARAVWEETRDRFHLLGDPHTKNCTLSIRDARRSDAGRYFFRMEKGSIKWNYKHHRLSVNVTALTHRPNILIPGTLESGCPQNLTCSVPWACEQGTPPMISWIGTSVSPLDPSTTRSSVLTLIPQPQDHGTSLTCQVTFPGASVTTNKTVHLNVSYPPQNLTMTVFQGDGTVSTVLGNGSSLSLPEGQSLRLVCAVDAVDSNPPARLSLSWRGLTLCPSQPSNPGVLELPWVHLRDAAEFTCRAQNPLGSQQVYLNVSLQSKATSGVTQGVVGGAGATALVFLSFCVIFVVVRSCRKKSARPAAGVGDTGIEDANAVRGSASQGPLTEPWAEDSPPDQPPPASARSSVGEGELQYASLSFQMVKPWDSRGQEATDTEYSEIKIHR

Trypanosoma cruzi = assay: Trypanosoma cruzi phosphomannomutase and mannose-1-phosphate guanylyltransferase assay; format: functional; details: 10 µM
[5] = molecular target: T2, Arginase-2, mitochondrial (Homo sapiens) (UniProt P78540); assay: in vitro enzyme assay to detect the production of urea directly proportional to the activity of Arginase II; format: functional; details: 33.3 µM; note: in the data most compounds retested in dose-response had high values
T2 sequence (whole entry): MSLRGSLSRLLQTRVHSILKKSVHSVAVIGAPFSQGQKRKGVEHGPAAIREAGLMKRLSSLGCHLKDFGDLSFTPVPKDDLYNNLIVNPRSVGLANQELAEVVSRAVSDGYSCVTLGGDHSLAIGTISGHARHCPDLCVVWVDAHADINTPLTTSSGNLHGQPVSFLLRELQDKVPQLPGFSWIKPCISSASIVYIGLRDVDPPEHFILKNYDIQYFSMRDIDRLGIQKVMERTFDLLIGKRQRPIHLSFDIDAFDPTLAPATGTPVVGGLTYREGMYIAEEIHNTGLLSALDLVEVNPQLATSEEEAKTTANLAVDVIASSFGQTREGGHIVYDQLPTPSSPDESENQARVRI

[6] = molecular target: T3, Proteasome subunit beta (Trypanosoma cruzi) (UniProt O96673); assay: Trypanosoma cruzi proteasome chymotrypsin-like activity (TcProtChymo) assay.; note: in the data most compounds retested in dose-response had high values; format: functional; details: 9.37 µM
T3 sequence (whole entry): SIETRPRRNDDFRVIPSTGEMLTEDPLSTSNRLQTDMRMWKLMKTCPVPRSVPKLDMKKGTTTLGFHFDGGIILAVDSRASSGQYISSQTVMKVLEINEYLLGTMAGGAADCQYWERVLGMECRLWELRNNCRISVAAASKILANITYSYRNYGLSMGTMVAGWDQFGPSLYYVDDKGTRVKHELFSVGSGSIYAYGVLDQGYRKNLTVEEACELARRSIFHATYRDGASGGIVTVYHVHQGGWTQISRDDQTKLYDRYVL

Homo sapiens = organism: Homo sapiens; assay: To identify inhibition of the IFN signalling (Jak-Stat) pathway via expression of an eGFP reporter gene under the control of an IFN-stimulated response element (ISRE) containing MxA promoter.; format: functional; details: 30 µM
[7] = molecular target: T4, Tyrosyl-tRNA synthetase, putative (Trypanosoma cruzi (strain CL Brener)) (UniProt Q4DSP6); assay: Trypanosoma cruzi tyrosyl tRNA synthetase (TcYRS) _High Tyrosine SOP; format: functional; details: 30 µM; note: in the data most compounds retested in dose-response had high values
T4 sequence (whole entry): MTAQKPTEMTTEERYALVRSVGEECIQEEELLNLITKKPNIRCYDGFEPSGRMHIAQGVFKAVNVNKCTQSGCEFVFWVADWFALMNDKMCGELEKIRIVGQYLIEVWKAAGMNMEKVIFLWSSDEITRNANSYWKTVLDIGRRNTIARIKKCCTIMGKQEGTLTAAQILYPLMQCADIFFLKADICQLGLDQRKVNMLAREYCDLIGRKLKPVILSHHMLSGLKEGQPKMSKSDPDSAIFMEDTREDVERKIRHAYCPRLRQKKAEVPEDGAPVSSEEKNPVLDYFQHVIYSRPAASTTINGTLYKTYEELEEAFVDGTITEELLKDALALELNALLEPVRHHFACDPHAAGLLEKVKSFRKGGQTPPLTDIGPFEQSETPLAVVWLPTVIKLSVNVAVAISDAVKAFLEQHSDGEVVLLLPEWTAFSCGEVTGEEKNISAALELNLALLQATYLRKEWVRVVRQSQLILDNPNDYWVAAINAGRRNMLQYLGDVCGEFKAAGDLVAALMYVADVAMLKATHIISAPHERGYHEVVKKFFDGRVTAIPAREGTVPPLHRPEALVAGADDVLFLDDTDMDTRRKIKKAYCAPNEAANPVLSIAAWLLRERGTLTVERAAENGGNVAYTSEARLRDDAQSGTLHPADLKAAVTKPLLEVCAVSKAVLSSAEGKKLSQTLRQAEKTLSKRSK

[8] = molecular target: T4, Tyrosyl-tRNA synthetase, putative (Trypanosoma cruzi (strain CL Brener)); assay: Trypanosoma cruzi tyrosyl tRNA synthetase (TcYRS) SOP; format: functional; details: 30 µM
[9] = molecular target: Chromo domain-containing protein 1 (Saccharomyces cerevisiae (strain ATCC 204508 / S288c) (Baker's yeast)) (UniProt P32657); assay: ScCHD-1 Enzyme Inhibition Assay; format: functional; details: 30 µM; note: in the data most compounds retested in dose-response had high values
Chain of Chromo domain-containing protein 1 (Saccharomyces cerevisiae (strain ATCC 204508 / S288c) (Baker's yeast)) (P32657 whole entry, the tested form may be a part): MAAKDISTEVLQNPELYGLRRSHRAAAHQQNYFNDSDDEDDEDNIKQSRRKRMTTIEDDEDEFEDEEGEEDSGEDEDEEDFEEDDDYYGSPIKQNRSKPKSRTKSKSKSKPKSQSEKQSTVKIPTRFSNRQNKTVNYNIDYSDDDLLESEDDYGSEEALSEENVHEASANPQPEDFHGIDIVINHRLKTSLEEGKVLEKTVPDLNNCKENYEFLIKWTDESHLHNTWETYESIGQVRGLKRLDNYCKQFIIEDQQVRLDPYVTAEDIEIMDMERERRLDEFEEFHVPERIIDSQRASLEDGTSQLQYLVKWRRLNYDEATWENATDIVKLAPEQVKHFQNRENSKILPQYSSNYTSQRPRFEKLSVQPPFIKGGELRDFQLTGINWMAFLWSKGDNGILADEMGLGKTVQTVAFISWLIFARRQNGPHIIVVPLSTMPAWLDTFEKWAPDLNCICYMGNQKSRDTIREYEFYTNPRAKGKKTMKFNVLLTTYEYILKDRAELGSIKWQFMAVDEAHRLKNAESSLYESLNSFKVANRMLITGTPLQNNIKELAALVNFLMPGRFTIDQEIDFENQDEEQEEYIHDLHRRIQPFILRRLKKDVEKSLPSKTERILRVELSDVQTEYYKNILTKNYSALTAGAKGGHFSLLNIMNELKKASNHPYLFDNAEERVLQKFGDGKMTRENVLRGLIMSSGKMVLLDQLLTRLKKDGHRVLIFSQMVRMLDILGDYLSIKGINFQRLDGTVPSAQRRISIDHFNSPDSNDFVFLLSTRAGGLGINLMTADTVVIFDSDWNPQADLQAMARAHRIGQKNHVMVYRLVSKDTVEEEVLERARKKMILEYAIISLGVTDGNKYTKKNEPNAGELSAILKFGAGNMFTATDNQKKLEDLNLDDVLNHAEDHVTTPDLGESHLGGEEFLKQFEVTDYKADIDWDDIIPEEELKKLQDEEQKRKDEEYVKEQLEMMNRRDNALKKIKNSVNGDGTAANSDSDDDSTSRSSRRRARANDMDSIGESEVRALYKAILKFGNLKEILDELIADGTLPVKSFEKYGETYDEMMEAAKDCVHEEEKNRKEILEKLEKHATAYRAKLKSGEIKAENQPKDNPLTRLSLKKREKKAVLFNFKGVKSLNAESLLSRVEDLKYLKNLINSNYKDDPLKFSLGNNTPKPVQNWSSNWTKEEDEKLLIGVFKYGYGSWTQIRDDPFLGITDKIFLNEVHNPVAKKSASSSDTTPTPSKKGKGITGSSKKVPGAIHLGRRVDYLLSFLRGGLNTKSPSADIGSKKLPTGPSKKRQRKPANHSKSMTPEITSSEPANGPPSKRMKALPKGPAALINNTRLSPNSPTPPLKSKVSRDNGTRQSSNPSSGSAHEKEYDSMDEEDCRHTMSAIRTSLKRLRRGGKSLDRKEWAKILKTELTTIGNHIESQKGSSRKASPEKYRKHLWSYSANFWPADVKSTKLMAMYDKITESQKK

SMILES	Percent Effect [1]	Percent Effect [2]	Percent Effect [3]	Percent Effect [4]	Percent Effect (Trypanosoma cruzi)	Percent Effect [5]	Percent Effect [6]	Percent Effect (Homo sapiens)	Percent Effect [7]	Percent Effect [8]	Percent Effect [9]
O=C(Nc1ncn(CC(=O)N2CCCCCC2)n1)C1CCCO1 (stereo unspecified)	-2.31%	7.89%	0.569%	1.68%	-6.39%	4.6%	1%	17.6%	2.45%	9.76%	-1.04%
Cc1noc(Cl)c1CCC(=O)N1CCCCC1Cn1cccn1 (stereo unspecified)	-5.73%	5.26%	1.98%	-0.589%	1.85%	-2.37%	9.3%	-6.24%	3.19%	5.2%	-7.11%
Cc1nc(-c2ccccc2)n(CC(=O)NCC(C)C)n1	-1.39%	13.5%	-9.59%	-7.18%	-7.08%	-4.01%	1.62%	19.8%	5.42%	13.6%	-5.55%
CN(CCO)Cc1nnc(C2CCN(C3CCCCC3)CC2)n1C	-3.52%	8%	0.423%	-0.412%	-3.41%	2.08%	18.1%	10.8%	2.73%	11.1%	-6.36%
Cc1cc(CN2CCCC2c2noc(C3CC3)n2)c2ccccc2n1 (stereo unspecified)	1.53%	-16.2%	-1.25%	5.64%	-1.39%	9.8%	-4.49%	94.8%	11.9%	3.66%	12.8%
O=C(c1cccc(=O)[nH]1)N(Cc1ccsc1)CC1CCCO1 (stereo unspecified)	-0.641%	10.8%	-7.24%	6.17%	-0.386%	2.86%	12.8%	11.3%	7.94%	17.1%	-1.82%
CN(C)C(=O)c1cnc2n1CCN(Cc1ccccc1)C2	1.01%	13.3%	6.19%	-6.07%	-7.87%	8.62%	15.2%	0.000462%	3.19%	8.97%	-5.59%
COc1ccc(OC)c(NC(=O)N2CCCC2c2ccco2)c1 (stereo unspecified)	-1.78%	5.2%	7.39%	-2.94%	-0.888%	1.94%	7.83%	13.8%	-1.06%	3.85%	-8.44%
Cc1nc2ccccc2nc1CN1CCCC1Cn1cncn1 (stereo unspecified)	-0.371%	20.8%	-4.59%	-7.28%	3.23%	1.9%	19.5%	13.1%	16.2%	21.2%	-23.2%
CC(=O)N1CCC(Cc2cnc(-c3c(C)n[nH]c3C)cn2)C1 (stereo unspecified)	-5.08%	0%	10%	-2.02%	1.97%	0.233%	4.67%	-10.8%	3.19%	1.28%	0.0811%
CC(C)c1nc(C(=O)NCCn2ccnc2)nn1-c1cccc(F)c1	-6%	15.8%	-4.38%	-4.66%	-3.46%	-6.47%	1.1%	-1.8%	1.48%	6.17%	-5.42%
O=C(NCc1cccc(F)c1)N1CCC2(CC(=O)N(c3ccsc3)C2)C1 (stereo unspecified)	-3.47%	8.11%	-0.642%	-0.223%	1.95%	0.833%	15.1%	-5.74%	9.9%	15.8%	-4.87%
CCOC(=O)NC(C(=O)NCc1ccc(N2CCCCC2)nc1)C(C)C (stereo unspecified)	-0.611%	13.5%	-4%	-4.82%	-5.94%	0%	13.9%	28.9%	3.45%	16.1%	-3.65%
O=C1CCCc2cc(-c3csc(CCN4CCOC4=O)n3)ccc2N1	-5.49%	20.8%	0.804%	11.1%	4.12%	2.85%	18.1%	36.1%	8.74%	26.8%	-9.88%
CCS(=O)(=O)N1C[C@H]2CN(Cc3cccnc3)C(=O)[C@H]2C1	-1.39%	2.7%	0.503%	1.84%	-6.25%	0%	10.9%	19.2%	4.95%	6.1%	1.54%
Cc1cc(CN2CCN(C(=O)NCc3ccc(C)s3)CC2)no1	-0.722%	17.7%	-2.9%	3.54%	-4.82%	10.3%	3.85%	15.8%	2.46%	21.5%	-5.4%
